Screening results as filed in PubChem BioAssay.
The list is not random: actives were taken first. Their share in the collection is about 1.1%.
TNF necrop inh – blocks TNF-alpha induced death of Jurkat FADD-/- cells; Jurkat FADD-/- TNF necroptosis rescue, ATP luminescence, 24 h; 0 = TNF only, 100 = no-TNF cells; activation (protection from cell death), % at 10 µM; 220,000 tested, 0.068% active; AID 463075;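 active means activation, meaning protection from cell death, of at least 50% relative to plate controls; inactive means activation below 50%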;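 further: necroptosis triggered by 40 ng/mL TNF-alpha added together with compound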
HIF act – HIF pathway transcriptional activation. U2OS HRE-luciferase reporter, luminescence; normalized: DMSO 0%, desferrioxamine 100%. activation, % at 7.5 µM (by protocol). 300,000 tested, 0.32% active. AID 1910;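 active means mean activation of at least 10% of the iron chelator positive control signal, with at least half of replicates also reaching 10%; inconclusive means mean and replicate majority disagree about reaching 10%; inactive means mean and most replicates under 10%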
zVAD death inh – L929 zVAD cell death inhibition | 220,000 tested, 0.38% active | viability rescue, % at 10 µM | L929 zVAD necroptosis rescue, ATP luminescence, 24 h; with zVAD 60 µM | AID 1377;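 active means activation, scaled between plate controls, above about 75%, limit read from the data; inactive means activation under that limit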;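 further: 0% = zVAD with DMSO and 100% = DMSO alone without zVAD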
Calb FLC – C. albicans growth modulation with fluconazole | C. albicans CaCi-2 (fluconazole-resistant clinical isolate) + fluconazole, Alamar Blue growth, 48 h | growth inhibition, % (no concentration beside the values) | 300,000 tested, 0.57% active | AID 1979;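 active means growth inhibition above about 58% in most replicates, limit read from the data, passing the limit was not always enough; inconclusive means exactly half the replicates above a set limit; inactive means most replicates below a set limit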;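 further: all wells also contain fluconazole at 8 µg/ml as a sub-toxic cotreatment; 0% = median of DMSO wells and 100% = median of geldanamycin control wells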
The depositor's hits bear a star; ? = inconclusive; . = no result shown.

SMILES	TNF necrop inh	HIF act	zVAD death inh	Calb FLC
C/C(=N\NC(=O)CN1CCCCC1)c1cccc([N+](=O)[O-])c1	.	0	.	-7
O=C(NNC(=O)c1ccccc1Br)c1ccc(Cl)cc1	-1	12*	0	0
COC(=O)c1cc(C(=O)NCCCN2CCOCC2)cc([N+](=O)[O-])c1	2	0	1	2
O=C(COC(=O)CCc1ccccc1)Nc1ccc(F)cc1Cl	.	-19	.	7
Cc1cc([N+](=O)[O-])cc(/C=N/n2c(C)nc3ccccc3c2=O)c1O	2	1	1	-2
COc1cc(C(=O)N/N=C(\Cc2ncc[nH]2)c2ccccc2)cc(OC)c1OC	0	.	1	-22
CC1CCc2c(sc3ncnc(N4CCOCC4)c23)C1 (centres undefined)	1	0	1	88*
Fc1ccccc1NC(=S)N(CCN1CCCCC1)Cc1ccco1	0	0	-2	10
CCOc1cc(S(=O)(=O)NCc2ccccc2)c(OCC)cc1-n1cnnn1	0	-1	-1	100*
COc1ccc(S(=O)(=O)Nc2ccc(F)c(F)c2)cc1C(=O)N1CCOCC1	.	1	.	2
FC(F)(F)c1ccccc1NC(=S)NN=C1CCCCCC1	0	3	-2	95*
O=C(CSCc1ccc(F)cc1)Nc1ccc(F)cc1	79*	0	0	?
CC(=O)/C(N=Nc1c(C)n(C)n(-c2ccccc2)c1=O)=C(\C)O	0	0	-1	-3
N#C/C(=C(/O)COC(=O)c1ccccc1O)c1nc2ccccc2s1	-1	0	0	83*
CC1=C/C(=N\NC(=S)NCCc2ccccc2)CC(C)(C)C1	1	3	1	96*
C=CCn1cc(/C=C/c2cc[n+](C)cc2)c2ccccc21	.	2	.	71
Cc1cc(N/N=C/c2cccc(Br)c2)nc2ccccc12	2	3	2	18
Cc1cc(C(C#N)c2ccccc2)n2ncnc2n1 (centres undefined)	2	0	0	.
O=C(O)c1ccc(S(=O)(=O)N2CCC3(CC2)CC(=O)c2ccccc2O3)cc1	.	-1	.	5
CC(=O)Cc1nsc(Nc2ccc(Cl)cc2)n1	5	.	0	118*
O=C1NC(=Nc2ccccc2)SC1Cc1cccc(Cl)c1Cl (centres undefined)	79*	-11	1	3
Cc1ccc(S(=O)(=O)CC2CSc3nc(N)cc(=O)n32)cc1 (centres undefined)	0	0	0	3
CC1CC(=O)N(CC(=O)Nc2cccc(F)c2)c2ccccc2S1(=O)=O (centres undefined)	.	0	.	7
CCCN1CCC(=O)N([C@H](CSc2ccc(OC)cc2)c2ccccc2)CC1	2	2	0	-8
Nc1n[nH]c(-c2cccc([N+](=O)[O-])c2)n1	1	1	1	93*
SMILES	TNF necrop inh	HIF act	zVAD death inh	Calb FLC
O=C(CCS(=O)(=O)c1ccc(Cl)cc1)Nc1nc(-c2ccncc2)cs1	.	-1	.	85*
COC(C(=O)NC1CC1)c1ccccc1 (centres undefined)	31	0	1	?
Oc1ccc(/C=N/NC(=S)Nc2cccnc2)c(O)c1O	-6	0	-1	57
Cc1ccc(S(=O)(=O)N2CCOC23CCN(C(=O)c2cc(Cl)ccc2Cl)CC3)cc1	.	70*	.	3
C/C(=N\NC(=O)CCC(=O)Nc1ccc(C)c(C)c1)C1CC1	.	.	.	123*
Cc1cc(C)c(NC(=O)CNC(=O)CSc2nnc(N)s2)c(C)c1	.	2	.	2
COc1ccnc(Oc2ccccc2)c1C(=O)N/C=N/OCc1ccccc1	2	0	0	-25
C/C(=N\NC(=O)CN1CCCCC1)c1ccccc1O	.	13*	.	-5
CCOC(=O)N1CCC(NC(=O)CS(=O)Cc2nc(-c3ccc(Cl)cc3)oc2C)CC1 (centres undefined)	.	1	.	3
CCOc1ccc2nc(N=NC3=C(O)CC(C)(C)CC3=O)sc2c1	-10	3	7	89*
O=C(Nc1cccc(Cl)c1)O/N=C\c1ccncc1	-2	.	0	-7
O=C(NC1CC1)c1ccc(NS(=O)(=O)c2ccc(F)cc2)cc1	.	1	.	5
C=CCNc1nc(-c2ccccn2)nnc1-c1ccccc1	-11	110*	56	-88
CN1C[C@@H]2C(c3ccccc3)C3(c4ccccc4)CC2(C3)[C@H]1c1ccccc1 (some centres undefined)	-2	0	0	110*
O=C(Nc1cccc(F)c1)c1ccccc1	0	2	0	-22
Cc1ccc(CSCC(=O)Nc2ccc(F)cc2)cc1	7	0	0	-1
Cc1c(OCC(=O)NCC(O)c2ccccc2)ccc2c(-c3ccccc3)cc(=O)oc12 (centres undefined)	.	0	.	81*
COc1ccc(N2CCN(c3ccc(N4C(=O)CC(C)C4=O)cc3[N+](=O)[O-])CC2)cc1 (centres undefined)	2	66*	5	1
C/C(=N\OCc1nc2ccccc2c(=O)n1/N=C/c1cc([N+](=O)[O-])ccc1O)c1ccccc1	-8	10*	0	-4
O=C(O)c1ccc(CN2C(=O)CSC2=S)cc1	-2	0	0	98*
N/C(Cc1ccccc1)=N\OC(=O)c1cccc2ccccc12	-1	0	0	104*
COc1ccc(-n2c(C)nc3sc4c(c3c2=O)CCCC4)cc1	89*	0	8	11
Nc1cccc(C(=O)OCC(=O)Nc2cccc3c2C(=O)c2ccccc2C3=O)c1	-2	0	0	7
CC(=O)Nc1cccc(NC(=O)CSc2nc(=O)n3cccc(C)c3n2)c1	.	0	.	-3
Cc1cc(C)cc(NC(=O)CSc2ccc(-c3ccccn3)nn2)c1	.	10*	.	1
SMILES	TNF necrop inh	HIF act	zVAD death inh	Calb FLC
CCNc1nc(Cl)nc(NNC(=O)C(C)Oc2ccccc2)n1 (centres undefined)	0	236*	1	-3
COC(=O)Cn1c(=O)n(CCc2ccccc2)c(=O)c2c3c(sc21)CCCC3	0	-1	0	?
O=C(Cc1ccc(Br)cc1)NNC(=O)Nc1ccc(Cl)cc1	1	0	2	2
CCCCCC1CCC(c2n[nH]c(=S)n2C)CC1 (centres undefined)	-5	0	0	99*
O=C(CCC1CCCCC1)Nc1nnc(C(F)(F)F)s1	.	-2	.	29
O=C(c1ccoc1)N1CCC2(CC1)Oc1ccc(F)cc1C(=O)C21CC(c2ccc(Cl)cc2)=NO1 (centres undefined)	6	0	1	38
O=C(COC(=O)c1cccc(O)c1)Nc1ccc(OC(F)F)cc1	0	-1	1	-2
O=C1C=C(c2ccccc2)CC(c2cccs2)C1n1cnc([N+](=O)[O-])c1 (centres undefined)	-1	48*	0	3
CC(NC(=O)c1cc(Br)ccc1Cl)c1ccccc1 (centres undefined)	80*	0	1	-6
Cc1ccc(O)c(N=NC2=C(O)CC(C)(C)CC2=O)c1	-7	6	2	85*
